This is a sample that favours compounds with a hit; in the whole collection about 2.4% have one here.
Pol kappa inh: blocks human DNA polymerase kappa activity; Potency, µM (top dose mostly 107 µM), for inactives: at the highest dose activity, negative = inhibition, actives largely listed as inhibitors; 400,000 tested, 0.53% active; purified Pol kappa, fluorescent DNA synthesis assay, 10 min; Q9UBT6; further: potency means the concentration at half of the fitted maximal effect; on the % scale 0 is the no-effect control and ±100 the full control effect
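10 nM Pol kappa was preincubated with compounds for 15 min at room temperature. Reaction started with 50 nM (final) substrate. Fluorescence read kinetically at 0 and 10 min.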
Pol beta inh-1: DNA polymerase beta (human) inhibition; Pol beta primer extension/strand displacement, fluorescence kinetic; AID 485314; 340,000 tested, 1.3% active; P06746; Potency, µM (series often up to 114 µM), for inactives: at the highest dose activity change, negative = inhibition, most hits filed as inhibitors; further: potency means the concentration at half of the fitted maximal effect; on the % scale 0 is the no-effect control and ±100 the full control effect
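Reaction started by 50 nM substrate onto compound-treated Pol beta (10 nM, 15 min preincubation, room temperature); plates read at 0 min and 10 min. Normalized concentration-effect data fitted by four-parameter Hill equation.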
FEN1 inh: blocks human flap endonuclease 1; Recombinant FEN1 flap cleavage, fluorescence, 15 min; 390,000 tested, 0.35% active; P39748; AID 588795; Potency, µM (doses to about 114 µM), inactives show at the highest dose activity change, negative = inhibition, hits mostly inhibitors; further: potency means the concentration at half of the fitted maximal effect; on the % scale 0 is the no-effect control and ±100 the full control effect; nearly all actives have a fitted effect of over 65% in size
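Compounds are tested as a concentration series against 10 nM FEN1; after a 15 min room-temperature preincubation, 50 nM substrate starts cleavage, with plate reads at 0 and 15 min. Normalized responses are fitted by a Hill equation.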
Pol eta inh-1: DNA polymerase eta (human) inhibition; recombinant Pol eta, fluorescent DNA replication assay; Potency, µM (series often up to 114 µM), for inactives: at the highest dose activity change, negative = inhibition, usual class: inhibitors; 390,000 tested, 1.2% active; further: potency means the concentration at half of the fitted maximal effect; on the % scale 0 is the no-effect control and ±100 the full control effect
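Pol eta at 10 nM preincubated with compounds 15 min at room temperature; reaction started with fluorescent substrate (50 nM final) and read kinetically at 0 and 10 min.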
Pol iota inh: inhibitors of human DNA polymerase iota; Potency, µM (titrated, usually from 115 µM), inactives show at the highest dose activity, negative = inhibition, actives largely listed as inhibitors; Q9UNA4; 390,000 tested, 1% active; Pol iota fluorescent replication assay, 10 min; further: potency means the concentration at half of the fitted maximal effect
Target sequence (Q9UNA4 whole entry, looked up): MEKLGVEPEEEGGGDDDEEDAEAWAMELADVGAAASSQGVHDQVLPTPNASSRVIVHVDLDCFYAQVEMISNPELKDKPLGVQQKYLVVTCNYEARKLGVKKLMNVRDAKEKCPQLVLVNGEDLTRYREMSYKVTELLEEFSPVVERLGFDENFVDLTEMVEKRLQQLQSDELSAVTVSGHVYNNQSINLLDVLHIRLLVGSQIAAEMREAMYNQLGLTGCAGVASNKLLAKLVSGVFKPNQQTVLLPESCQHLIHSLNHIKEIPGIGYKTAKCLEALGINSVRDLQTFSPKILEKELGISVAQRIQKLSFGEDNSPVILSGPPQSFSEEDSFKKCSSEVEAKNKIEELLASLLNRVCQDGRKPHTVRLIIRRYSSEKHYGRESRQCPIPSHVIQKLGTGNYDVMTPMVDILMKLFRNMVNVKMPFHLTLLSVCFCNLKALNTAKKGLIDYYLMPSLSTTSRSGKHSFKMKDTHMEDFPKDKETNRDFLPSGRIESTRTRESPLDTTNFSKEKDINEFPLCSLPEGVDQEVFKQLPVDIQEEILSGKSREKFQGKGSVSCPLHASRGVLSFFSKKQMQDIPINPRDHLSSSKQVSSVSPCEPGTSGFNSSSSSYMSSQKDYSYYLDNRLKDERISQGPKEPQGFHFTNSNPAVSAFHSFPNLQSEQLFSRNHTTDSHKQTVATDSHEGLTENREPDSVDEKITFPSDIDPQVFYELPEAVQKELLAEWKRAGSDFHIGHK
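Pol iota at 10 nM preincubated 15 min with compounds at room temperature; reaction started with fluorescent substrate, 50 nM final. Fluorescence read kinetically at 0 and 10 min; buffer-only wells as negative control.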
WRN helicase inh-1: WRN helicase (human) inhibition; 360,000 tested, 0.46% active; Potency, µM (top dose mostly 114 µM), without a hit: top-dose activity change, negative = inhibition, most hits filed as inhibitors; WRN helicase unwinding, fluorescent forked duplex, kinetic; Q14191; further: potency means the concentration at half of the fitted maximal effect; on the % scale 0 is the no-effect control and ±100 the full control effect; nearly all actives have a fitted effect of over 55% in size
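Screening of the MLSMR collection measured strand separation of a quenched forked DNA duplex (100 nM) by 20 nM WRN with 2 mM ATP, all final. Compounds were preincubated with enzyme 15 min at room temperature.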
Pol beta inh-2: Inhibitors of human DNA polymerase beta, hit validation; shares compounds with Pol beta inh-1; 250 tested, 87% active; Pol beta primer extension/strand displacement, fluorescence kinetic; AID 540280; Potency, µM, actives largely listed as inhibitors; calls by dose curve; further: potency means the concentration at half of the fitted maximal effect
Klenow counter: Klenow polymerase inhibition, pol beta selectivity check; Klenow exo- polymerase counter-screen, fluorescent DNA substrate; 250 tested, under 10 active; activity change, negative = inhibition, % at 57.1 µM; shares compounds with Pol beta inh-1
HIV RT inh: HIV-1 RT inhibition, pol beta selectivity check. shares compounds with Pol beta inh-1. HIV-1 RT polymerase activity, counter-screen. activity % (negative = inhibition, positive = activation), % at 57.1 µM. 250 tested, under 10 active. AID 540301
TbPGK inh: blocks T. brucei phosphoglycerate kinase. TbPGK coupled GAPDH assay, Kinase-Glo luminescence. 500 tested, 79% active. AID 686980. Potency, µM (titrated, usually from 57.5 µM), without a hit: top-dose activity change, negative = inhibition, actives largely listed as inhibitors. shares compounds with Pol kappa inh; further: potency means the concentration at half of the fitted maximal effect; on the % scale 0 is the no-effect control and ±100 the full control effect; nearly all actives have a fitted effect of over 65% in size
Pol iota confirm: Human Pol iota inhibitor confirmatory assay. shares compounds with Pol kappa inh. Pol iota primer extension, TAMRA/BHQ fluorescence. Potency, µM, usual class: inhibitors. 1,500 tested, 77% active. AID 720496; further: potency means the concentration at half of the fitted maximal effect
Pol eta inh-2: confirmation of human DNA polymerase eta inhibitors. shares compounds with Pol eta inh-1. AID 720502. Pol eta primer extension, TAMRA/BHQ fluorescence, 10 min. 2,600 tested, 64% active. Potency, µM, actives largely listed as inhibitors; further: potency means the concentration at half of the fitted maximal effect
WRN helicase inh-2: WRN helicase inhibition, cherry-pick retest. shares compounds with WRN helicase inh-1. WRN helicase DNA unwinding, fluorescence kinetic. Potency, µM (highest dose often 57.1 µM), for inactives: top-dose activity, negative = inhibition, most hits filed as inhibitors. 610 tested, 63% active; further: potency means the concentration at half of the fitted maximal effect; nearly all actives have a fitted effect of over 65% in size
TO DNA binding: DNA binding via thiazole orange displacement; shares compounds with WRN helicase inh-1; thiazole orange DNA binding displacement, fluorescence; Potency, µM (highest dose often 57.1 µM), inactives show top-dose activity change, negative = inhibition, usual class: inhibitors; 610 tested, 10% active; AID 720499;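 further: drop in dye fluorescence marks compound binding to DNA; potency means the concentration at half of the fitted maximal effect; on the % scale 0 is the no-effect control and ±100 the full control effect; nearly all actives have a fitted effect of over 60% in size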
BLM helicase inh: counter-screen for WRN helicase inhibitors: human BLM helicase inhibition | shares compounds with WRN helicase inh-1 | Recombinant BLM helicase DNA unwinding, red fluorescence | Potency, µM (doses to about 57.1 µM), for the others: at the top dose activity change, negative = inhibition, actives largely listed as inhibitors | 610 tested, 60% active | AID 720503; further: potency means the concentration at half of the fitted maximal effect; nearly all actives have a fitted effect of over 60% in size
Active calls of the source: *; ? = inconclusive; . = no result shown; [ ] = another dose, or the depositor's remark. Unless noted, the call rests on the fitted dose curve; in most records, active means well fitted curve in the direction sought with a large enough effect; inconclusive means small, poorly fitted or top-dose-only effect, or another doubt; inactive means no such curve, though single readings can be large; an effect the other way counts as inactive or inconclusive.

SMILES	Pol kappa inh	Pol beta inh-1	FEN1 inh	Pol eta inh-1	Pol iota inh	WRN helicase inh-1	TbPGK inh	Pol iota confirm	others
O=C(O)c1cccc(-n2cccc2/C=N/O)c1	35µM*	13µM*	?	3.2µM*	11µM*	?	.	19*	Pol eta inh-2=30*;WRN helicase inh-2=24µM*;TO DNA binding=0%;BLM helicase inh=19µM*
COc1ccc(O)c(C(c2c(C)[nH][nH]c2=O)c2c(C)[nH][nH]c2=O)c1	-1%	?	-32%	-13%	-90%	-4%[11.6 µM]	.	?
O=C(NNc1ccc(F)cc1F)c1cccs1	-4%	.	-11%	.	12%	.	.	.
Cc1[nH]c2ccccc2c1C1(O)C(=O)N(Cc2ccccc2)c2ccc(Cl)cc21 (stereo not drawn)	-9%	3%	-3%	-29%	15%	.	.	.
COC(=O)c1c(NC(=O)COC(=O)c2ccccc2O)sc2c1CCCCC2	1%	-7%	6%	-4%	92%	2%[57.1 µM]	.	.
Cc1cccc2sc(NC(=O)C3CCN(S(=O)(=O)c4cc([N+](=O)[O-])ccc4Cl)CC3)nc12	79µM*	?	-16%	11µM*	25µM*	?	.	?	Pol eta inh-2=76*;WRN helicase inh-2=?;TO DNA binding=?;BLM helicase inh=7.6µM*
CC(=O)ON(C(C)=O)c1ccc(/C=C2/C=Cc3ccccc32)cc1	-12%	.	-11%	.	8%	.	.	.
COc1cc(NC(=O)N2CCC(CN3CCOCC3)CC2)cc(OC)c1OC	-12%	-2%	4%	11%	29%	.	.	.
O=C1Nc2ccccc2/C1=N\N=C\c1ccc(O)c(O)c1	5.6µM*	4.5µM*	13µM*	3.2µM*	2.2µM*	32µM*	.	?	Pol eta inh-2=17*;WRN helicase inh-2=6.8µM*;TO DNA binding=?;BLM helicase inh=6.8µM*
Cc1cccn2c(=O)c3cc(C(=O)NCc4ccco4)c(=N)n(CCc4ccccc4)c3nc12	-26%	?	-6%	?	?	-14%	.	.
COCCCNC(=O)/C(C#N)=C/c1ccc(OCC(=O)O)c(OC)c1	22µM*	3.5µM*	?	2.5µM*	10µM*	?	.	19*	Pol eta inh-2=27*;WRN helicase inh-2=19µM*;TO DNA binding=?;BLM helicase inh=5.4µM*
COc1ccc(C2C3C=CCC(c4cccc(/C=C/c5ccccc5)c4)C3C(=O)N2Cc2ccccc2)cc1Cl (stereo not drawn)	0%	.	-4%	.	-13%	.	.	.
CCc1nnc(NC(=O)c2cc(-c3ccco3)nc3ccccc23)s1	25µM*	8.9µM*	?	16µM*	1.3µM*	35µM*	.	?	Pol beta inh-2=20*;Klenow counter=-11;HIV RT inh=33;Pol eta inh-2=76*;WRN helicase inh-2=?;TO DNA binding=24µM*;BLM helicase inh=1.9µM*
O=C(CCCn1c(SCC(=O)c2ccc(O)c(O)c2)nc2ccccc2c1=O)NCC1CCCO1 (stereo not drawn)	20µM*	7.9µM*	-22%	20µM*	14µM*	22µM*	.	.	Pol beta inh-2=10*;Klenow counter=-25;HIV RT inh=-12;Pol eta inh-2=60*
Cc1cccc(NC(=O)c2cc3c(=O)n4ccccc4nc3s2)c1	1%	7.1µM*	?	45µM*	?	?	.	67*
COc1cc(/C=C2\CCc3c2nc2ccccc2c3C(=O)O)cc(OC)c1OC	45µM*	3.2µM*	50µM*	3.2µM*	10µM*	32µM*	.	21*	Pol eta inh-2=15*;WRN helicase inh-2=19µM*;TO DNA binding=?;BLM helicase inh=19µM*
CC1(C)C2CCC1(C)C(NC(=O)COC(=O)c1ccc(S(C)(=O)=O)c([N+](=O)[O-])c1)C2 (stereo not drawn)	-9%	.	-21%	.	?	.	.	.
Cc1nn(C)c(C)c1N1C(=O)c2cccc3c(N)ccc(c23)C1=O	-21%	-9%	2%	-17%	-3%	?	.	.
COc1ccc(/C=C/c2nnc(NC(=O)COc3ccc(Cl)cc3)s2)cc1	-15%	.	1%	.	-4%	.	.	.
CC(=O)Nc1ccc(/C=C/C(=O)c2ccc(-n3nncc3-c3ccccc3)cc2)cc1	-17%	.	-2%	.	?	.	.	.
CN(C)c1ccc(/C=C2\C=Nc3ccccc32)cc1	3%	.	-9%	.	17%	.	.	.
COc1cc(/C=C2/C(=O)c3cccc([N+](=O)[O-])c3C2=O)c(Br)cc1O	-28%	40µM*	?	25µM*	25µM*	4.2µM*	.	.	Pol eta inh-2=48*;WRN helicase inh-2=?;TO DNA binding=?;BLM helicase inh=?
CN(C)c1ncc(C2=C(Cl)C(=O)C(N3CCCC3)=C(Cl)C2=O)s1	28µM*	.	50µM*	20µM*	7.9µM*	9.5µM*	.	38*	Pol eta inh-2=34*;WRN helicase inh-2=?;TO DNA binding=?;BLM helicase inh=7.6µM*
CCc1ccc2[nH]c(=O)c(CN(Cc3ccco3)Cc3nnnn3Cc3ccco3)cc2c1	-45%	.	-21%	.	?	.	.	.
O=C(O)c1cc(O)c2c(c1)[C@H]([C@H]1c3cc(C(=O)O)cc(O)c3C(=O)c3c(O[C@@H]4O[C@H](CO)[C@@H](O)[C@H](O)[C@H]4O)cccc31)c1cccc(OC3O[C@H](CO)[C@@H](O)[C@H](O)[C@H]3O)c1C2=O (stereo partly drawn)	0.71µM*	.	1.3µM*	-99%	-83%	4µM*	2.9µM*	.
Cc1[nH]c2ccccc2c1C(=O)COC(=O)c1ccccc1SCC(=O)N1CCCC1	3%	.	-10%	.	-16%	.	.	.
Cc1cc(/C=C2/C(=N)N3C(c4ccccc4)=CSC3=NC2=O)c(C)n1-c1ccc(Cl)cc1	-3%	.	-10%	-4%	39%	0%	.	.
Oc1cccc(/C=N/NC(=S)Nc2cccnc2)c1O	?	16µM*	?	20µM*	7.9µM*	?	.	38*	Pol eta inh-2=85*
